Mtb FBA inh: inhibitors of M. tuberculosis fructose-bisphosphate aldolase; P9WQA3; purified M. tuberculosis FBA, fluorescence read-out; inhibition, % at 1 µM; 360,000 tested, 2.3% active; AID 588726; in the data active means inhibition above about 27%
Yp Topo-I inh: blocks Yersinia pestis topoisomerase I activity. activity, % at 10 µM. Y. pestis Topo-I cleavage product accumulation, plate reader. AID 504884. 360,000 tested, 0.064% active; in the data active means activity above about 50%, passing the limit was not always enough
GDH-TPI counter-1: counter-screen for M. tuberculosis FBA inhibitors: GDH-TPI coupled enzymes; GDH-TPI coupled enzyme counterscreen, NADH absorbance; inhibition, % at 4.8 µM; 360,000 tested, 1.2% active; in the data active means inhibition above about 30%
TcdB inh: TcdB glycohydrolase inhibition; P18177; TcdB glycohydrolase enzymatic assay, plate reader; inhibition, % at 9.99 µM; 350,000 tested, 0.24% active
Target sequence (P18177 whole entry, looked up): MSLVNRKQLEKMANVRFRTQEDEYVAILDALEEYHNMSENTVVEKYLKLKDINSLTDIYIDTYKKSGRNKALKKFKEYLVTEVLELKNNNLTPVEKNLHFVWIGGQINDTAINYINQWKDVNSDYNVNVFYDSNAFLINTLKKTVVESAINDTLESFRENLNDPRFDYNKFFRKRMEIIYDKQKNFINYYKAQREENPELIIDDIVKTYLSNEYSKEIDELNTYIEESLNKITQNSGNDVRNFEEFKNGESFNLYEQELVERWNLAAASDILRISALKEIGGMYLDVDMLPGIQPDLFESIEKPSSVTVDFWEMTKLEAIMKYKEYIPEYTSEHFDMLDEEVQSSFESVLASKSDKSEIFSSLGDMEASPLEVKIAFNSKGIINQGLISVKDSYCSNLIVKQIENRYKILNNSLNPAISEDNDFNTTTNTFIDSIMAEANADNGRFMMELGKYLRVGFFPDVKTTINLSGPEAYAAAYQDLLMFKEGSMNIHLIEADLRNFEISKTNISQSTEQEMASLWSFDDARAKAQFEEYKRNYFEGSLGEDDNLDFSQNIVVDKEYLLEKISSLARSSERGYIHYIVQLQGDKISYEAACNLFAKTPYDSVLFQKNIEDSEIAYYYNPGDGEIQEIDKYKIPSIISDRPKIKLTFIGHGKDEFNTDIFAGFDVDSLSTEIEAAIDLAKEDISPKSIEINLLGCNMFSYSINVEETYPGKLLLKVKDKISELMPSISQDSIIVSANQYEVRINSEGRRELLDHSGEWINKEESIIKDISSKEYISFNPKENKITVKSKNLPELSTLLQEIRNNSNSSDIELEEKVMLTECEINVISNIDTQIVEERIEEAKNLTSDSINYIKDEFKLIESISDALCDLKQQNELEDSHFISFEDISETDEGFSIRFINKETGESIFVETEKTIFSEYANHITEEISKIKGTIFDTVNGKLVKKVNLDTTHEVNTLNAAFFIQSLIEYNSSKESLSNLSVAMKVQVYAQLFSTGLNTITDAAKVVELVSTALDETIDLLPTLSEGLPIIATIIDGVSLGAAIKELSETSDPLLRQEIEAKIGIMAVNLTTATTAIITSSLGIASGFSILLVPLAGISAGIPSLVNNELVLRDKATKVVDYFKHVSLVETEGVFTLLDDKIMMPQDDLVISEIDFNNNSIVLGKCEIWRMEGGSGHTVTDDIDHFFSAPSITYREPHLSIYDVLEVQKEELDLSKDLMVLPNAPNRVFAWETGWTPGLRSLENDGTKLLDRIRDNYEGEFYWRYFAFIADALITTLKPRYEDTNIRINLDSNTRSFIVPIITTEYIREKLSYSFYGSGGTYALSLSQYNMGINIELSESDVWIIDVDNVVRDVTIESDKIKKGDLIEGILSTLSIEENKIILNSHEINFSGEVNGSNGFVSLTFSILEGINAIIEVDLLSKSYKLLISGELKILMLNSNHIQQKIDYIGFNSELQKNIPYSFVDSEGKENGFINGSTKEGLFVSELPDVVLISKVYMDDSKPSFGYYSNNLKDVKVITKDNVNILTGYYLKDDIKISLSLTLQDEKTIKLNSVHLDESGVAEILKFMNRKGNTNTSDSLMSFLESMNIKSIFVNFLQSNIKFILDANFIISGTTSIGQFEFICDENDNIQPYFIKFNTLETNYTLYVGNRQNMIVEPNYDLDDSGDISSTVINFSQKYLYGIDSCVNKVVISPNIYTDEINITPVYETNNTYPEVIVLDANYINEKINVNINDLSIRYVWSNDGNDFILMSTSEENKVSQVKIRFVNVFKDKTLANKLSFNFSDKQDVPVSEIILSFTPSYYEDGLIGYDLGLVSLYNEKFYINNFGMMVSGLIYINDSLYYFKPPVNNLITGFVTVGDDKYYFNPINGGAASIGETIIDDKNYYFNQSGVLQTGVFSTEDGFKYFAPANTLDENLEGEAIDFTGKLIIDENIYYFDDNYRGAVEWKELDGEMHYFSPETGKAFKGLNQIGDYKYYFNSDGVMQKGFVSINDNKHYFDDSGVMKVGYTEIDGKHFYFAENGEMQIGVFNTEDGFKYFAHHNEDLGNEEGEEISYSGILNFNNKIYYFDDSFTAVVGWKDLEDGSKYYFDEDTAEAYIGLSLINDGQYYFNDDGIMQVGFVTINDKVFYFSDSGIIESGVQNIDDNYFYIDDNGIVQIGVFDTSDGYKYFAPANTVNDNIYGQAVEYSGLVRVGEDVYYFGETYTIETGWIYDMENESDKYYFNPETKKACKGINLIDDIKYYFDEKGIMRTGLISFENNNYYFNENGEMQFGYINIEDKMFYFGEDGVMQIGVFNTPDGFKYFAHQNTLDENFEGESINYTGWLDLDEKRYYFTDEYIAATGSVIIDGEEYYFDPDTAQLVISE
PrPC surface inh: inhibitors of human cell surface prion protein PrPC; P04156; TR-FRET read-out; inhibition, % at 13.8 µM; 370,000 tested, 0.43% active; in the data active means inhibition above about 24%
Mtb FBA confirm: confirmation of M. tuberculosis fructose-bisphosphate aldolase inhibitors | shares compounds with Mtb FBA inh | purified M. tuberculosis FBA, fluorescence read-out | inhibition, % at 1 µM | 5,600 tested, 78% active; in the data active means inhibition above about 27%
GDH-TPI counter-2: GDH-TPI inhibition counter-screen for FBA inhibitors; AID 652141; 5,600 tested, 81% active; inhibition, % at 1 µM; GDH-TPI coupled enzyme counterscreen, fluorescence; shares compounds with Mtb FBA inh
Each line names hits and unclear results; the compound was inactive in the other large screens (follow-up assays come after a bar, where shown); ! = a repeat was not active. An excerpt weighted towards active compounds, which were near 3.2% of everything screened. Unless noted, no stated cut-off is given here; in the data, active means inhibition above about 10%; inactive means the rest.

COCCCNc1ccn2nc(-c3cccc(Cl)c3)cc2n1	Mtb FBA inh 34.5 | Mtb FBA confirm inactive | GDH-TPI counter-2 inactive
C/C=C(\C)C(=O)OC(C)(C)[C@H]1Cc2cc3ccc(=O)oc3cc2O1	Mtb FBA inh 93.5 | Mtb FBA confirm active | GDH-TPI counter-2 active
Cc1ccc(Cn2ccc(NC(=O)c3cc(-c4ccc(Cl)cc4)on3)n2)cc1	none (no result: TcdB inh)
C[C@H]1CN([C@@H](C)CO)C(=O)c2ccccc2-c2ccccc2CO[C@H]1CN(C)CC1CC1	none (no result: Mtb FBA inh, Yp Topo-I inh, GDH-TPI counter-1, PrPC surface inh)
COc1ccc2[nH]c(C(=O)NCCCn3ccnc3)cc2c1	Mtb FBA inh 86 (no result: TcdB inh, PrPC surface inh) | Mtb FBA confirm 125 | GDH-TPI counter-2 90
CN1C(=O)CSc2ccc(NC(=O)NCc3ccc(F)cc3)cc21	none
O=C1CCCCC1Oc1ccc2ccc(=O)oc2c1 (stereo unspecified)	Mtb FBA inh 58 | Mtb FBA confirm active | GDH-TPI counter-2 174
C[C@@H](C(=O)NCCc1ccccc1F)N1C(=O)N2CCc3c([nH]c4ccccc34)[C@@]2(C)C1=O	Mtb FBA inh 31.8 | Mtb FBA confirm active | GDH-TPI counter-2 188.2
C#Cc1ccc([C@H]2C=C(C(=O)NC3CC3)O[C@@H](OCc3ccc(CO)cc3)C2)cc1	none (no result: Mtb FBA inh, Yp Topo-I inh, GDH-TPI counter-1, PrPC surface inh)
O=C1c2ccccc2NC(c2cccc([N+](=O)[O-])c2)N1CCc1ccccc1 (stereo unspecified)	none
CCOC(=O)CNC(=O)CSc1nnc(-c2ccccc2)n1Cc1ccco1	Mtb FBA inh 98.1 (no result: TcdB inh) | Mtb FBA confirm 50.2 | GDH-TPI counter-2 39.0
Nc1c(C(=O)OCC2CCCO2)c2nc3ccccc3nc2n1C1CCCCC1 (stereo unspecified)	none
Cn1c(=O)c2cc(NC(=S)NC3CC3)ccc2n1C/C=C/c1ccccc1	Mtb FBA inh 34 | Mtb FBA confirm 70 | GDH-TPI counter-2 54
CC(Oc1ccc2c(c1)c1ccnc3c4ccccc4c(=O)n2c13)C(=O)NCCN1CCOCC1 (stereo unspecified)	Mtb FBA inh 44.4 (no result: TcdB inh) | Mtb FBA confirm 136.1 | GDH-TPI counter-2 116.7
CCN1CCN(Cc2ccc(NC(=O)c3ccc(C)c(NC(=O)c4cccc5[nH]ccc45)c3)cc2C(F)(F)F)CC1	Mtb FBA inh 30.5! | Mtb FBA confirm active | GDH-TPI counter-2 active
CC(C)=CC(=O)O[C@@H]1Cc2cc3ccc(=O)oc3cc2OC1(C)C	Mtb FBA inh 34.1 | Mtb FBA confirm active | GDH-TPI counter-2 active
CSC1=NC(NCCCO)c2c(sc3c2CC(C)(C)OC3)N1 (stereo unspecified)	Mtb FBA inh 27.8 (no result: TcdB inh) | Mtb FBA confirm 107.3 | GDH-TPI counter-2 92.3
CCOC(=O)Nc1nnc(-c2cccc(OC)c2)s1	Mtb FBA inh 98 (no result: TcdB inh) | Mtb FBA confirm active | GDH-TPI counter-2 178
NCC[C@H]1CC[C@H](NC(=O)Nc2ccc(F)cc2)[C@@H](CO)O1	none (no result: Mtb FBA inh, Yp Topo-I inh, GDH-TPI counter-1, PrPC surface inh)
O=C(O)COc1ccccc1C=NNC(=O)c1ccc(NS(=O)(=O)c2cccs2)cc1	none
CC(C)c1ccc(NC(=S)Nc2cccc3ccccc23)cc1	Mtb FBA inh 30.1 | Mtb FBA confirm 68.3 | GDH-TPI counter-2 54.7
Nc1nc2sc3c(c2cc1C(=O)NCC(=O)O)CCCC3	none
COc1ccccc1-n1c(SC)nc2c(sc(=S)n2-c2ccccc2)c1=O	none
COc1cc(/C=C2\SC(=O)N(CC(=O)Nc3cccc(C)c3)C2=O)ccc1OC(C)C(=O)O (stereo unspecified)	none
Cc1ccc(S(=O)(=O)Nc2nc3n(n2)C(c2ccc(Cl)cc2)CC(=O)N3)cc1 (stereo unspecified)	none (no result: TcdB inh)
O=C(NC1CCCC1)C(c1ccncc1)N(Cc1ccco1)C(=O)c1ccc(-c2ccccc2)[nH]1 (stereo unspecified)	none
COc1cc(C2C(C(=O)N3CCOCC3)=C(C)NC3=C2C(=O)CCC3)ccc1OC(C)=O (stereo unspecified)	none
Cc1ccc(F)cc1-c1nc(NCC2CC2)nc2ccsc12	Mtb FBA inh 46.4 | Mtb FBA confirm 70.5 | GDH-TPI counter-2 56.4
CC(Oc1ccc(Cl)cc1Cl)C(=O)NCCN1CCOCC1 (stereo unspecified)	none
Cc1c(OC(C)C(=O)NCCCN2CCOCC2)ccc2c1oc(=O)c1ccccc12 (stereo unspecified)	Mtb FBA inh 74 | Mtb FBA confirm inactive | GDH-TPI counter-2 inactive
CNC(=O)C[C@H]1CC[C@H]2[C@@H](COc3ccc(NS(=O)(=O)c4cccc(F)c4)cc3C(=O)N2C)O1	none (no result: Mtb FBA inh, Yp Topo-I inh, GDH-TPI counter-1, PrPC surface inh)
COCC(=O)Nc1ccc2c(c1)[C@H]1C[C@H](CC(=O)N[C@H](C)c3ccccc3)O[C@@H](CO)[C@H]1O2	none (no result: Mtb FBA inh, Yp Topo-I inh, GDH-TPI counter-1, PrPC surface inh)
COc1cccc2[nH]c(C(=O)NC(C)c3ccccc3)cc12 (stereo unspecified)	Mtb FBA inh 50 | Mtb FBA confirm 156 | GDH-TPI counter-2 117
CCCC(=O)NC(c1ccc(N(C)C)cc1)c1ccc2cccnc2c1O (stereo unspecified)	none
Cc1cc(NC(=O)CCCS(=O)(=O)c2nc(-c3cccs3)cc(C(F)(F)F)n2)no1	Mtb FBA inh 52.3, GDH-TPI counter-1 38.8 | Mtb FBA confirm 67.7 | GDH-TPI counter-2 52.3
CC[C@H]1C(c2ccc(F)cc2)=NN(c2ccccc2)[C@@H]1CO	Mtb FBA inh 30 | Mtb FBA confirm 65 | GDH-TPI counter-2 63
CC1=CC(c2ccccc2)n2nc(NS(=O)(=O)c3ccc(C)cc3)nc2N1 (stereo unspecified)	Mtb FBA inh 49 (no result: TcdB inh) | Mtb FBA confirm inactive | GDH-TPI counter-2 15
O=C(Nc1ccccc1)[C@@H]1[C@@H](CO)[C@@H]2Cn3c(ccc(C4=CCCCC4)c3=O)[C@@H]2N1Cc1ccccn1	none (no result: Mtb FBA inh, Yp Topo-I inh, GDH-TPI counter-1, PrPC surface inh)

Assay outcomes: PubChem, several laboratories
